# From the supplement of paper PMC10105736
# ± gives the standard deviation of the averaged measurements.
# B1: Membrin (protein)
# chain: MESLYHQTNNVVKDIERDFQRLSQLSAQESLDVENGIQLKITQANANCDRLDVLLYKVPPSQRQSSKLRVDQLKYDLRHLQTSLQTARERRQRRMQEISEREQLLNHRFTANSAQPEETRLQLDYELQHHTQLGNAHRGVDDMIASGSGILESLISQRMTLGGAHKRIQAIGSTLGLSNHTMKLIERRLVEDRRIFIGGVVVTLLIIALIIYFLVL
# B2: RFeSP (protein)
# chain: MMNAVSRAYVRGGAQVLSTGLKASGVAVNSMANRQAHTDLQVPDFSAYRRESVKDSRRRNDTAEERKAFSYLMVGAGAVGGAYAAKGLVNTFIGSMSASAEVLAMAKIEIKLSDIPEGKSVTFKWRGKPLFIRHRTAAEIETERNVPTSTLRDPEADDQRVIKPEWLVVIGVCTHLGCVPIANAGDWGGYYCPCHGSHYDASGRIRKGPAPLNLEVPTHEFPNEGLLVVG
# B3: pho (protein)
# chain: MAYERFGIILQSEQYDEDIGNTKVNQKMNEGNHYDLHRKNAFDRIIHSESKKGDNVINYNIHENDKIKAADNIFSSKLKMNPNMSYEMNINCFKNIGYGENQETSKVLTNSLSNNDINTEESGVVDKNSPFLTLGTTILNSNGKSRRWEQKLVHIKTMEGEFSVTMWASGISDDEYSGSDQIVGASDLLKGKEEFGIDGFTSQQNKEYQKMESKFTNAQTLEMPHPISSVQIMDHLIKERGNLSQENNISERILSKTTLSFEEPILLPDSSSIELVNETAAMTINNHRTLSNHTGNTGDLHALPSSVPFRIGLHEGQVNDCLSTISQSTHQDNTDSTGCGEMNLSEVTVSYTNDKKIACPHKGCNKHFRDSSAMRKHLHTHGPRVHVCAECGKAFVESSKLKRHQLVHTGEKPFQCTFEGCGKRFSLDFNLRTHVRIHTGDRPFVCPFDACNKKFAQSTNLKSHILTHAKAKRNTSISGKSGCSNAESNSQSEDTSANYVKVELQDSVTENHVPFVVYAD
# B4: Fkbp39 (protein)
# chain: MSMFWGLNMKPERKYSQTIIKSFHISGVALDKGQEAKLYLAAEKQEYIVATVTKAIPQVALDLNFSKGDRIMFYTAGDASVSLLGYLHDIDSEDDEDDDQMTIENLLNSKAIKNSKKSEDDEDENESGEEDEEDTDDDSQIIEEYESFLENGEEEDDDDVDEDNEESGEEDEQDSDDSEAEEEQPKAKVAKLSPGASAKKSGKEQNGVAKKEEAKQQQKKKEKPEAKKEQPKAKEPAKQQPASKDPRTITGGVKIVDQVVGKGEEAKQGKRVSVYYIGRLQSNNKTFDSLLKGKPFKFALGGGEVIKGWDVGVAGMKVGGKRVITCPPHMAYGARGAPPKIGPNSTLVFEVELKAVH
# B5: RpS20 (protein)
# chain: MAAAPKDIEKPHVGDSASVHRIRITLTSRNVRSLENVCRDLINGAKNQNLRVKGPVRMPTKTLRITTRKTPCGEGSKTWDRFQMRIHKRIIDLHSPSEIVKKITSINIEPGVEVEVTIAN
# B6: cnn (protein)
# chain: MNSNRTSSSHNSRNLKILNASFDVPRPPGGGNSPLPSQGRSVRELEEQMSALRKENFNLKLRIYFLEEGQPGARADSSTESLSKQLIDAKIEIATLRKTVDVKMELLKDAARAISHHEELQRKADIDSQAIIDELQEQIHAYQMAESGGQPVENIAKTRKMLRLESEVQRLEEELVNIEARNVAARNELEFMLAERLESLTACEGKIQELAIKNSELVERLEKETASAESSNEAIDSLKVELEACRKENQDLVTSIRTLKHDMKRQVRSMKEAANTMDVQRQSILLLEATIKRKEKSCGSMQKNVLNYEALIAKLNAELETMRQQNVYFRELSENLQQKEVRQLDRGVAIVQPMRMTADAGRFVWQSGTIVAQEPLPLERQSAAATSNVSVSAVRLSSGPPPDQTYPVNGHDRAKYGLLQLFAAKLDWISAVPLALGHLALKIILLAMRLHSCLQNVHIPLRANRDLGAQLADKICELQEAQEKLKERERIHEQACRTIQKLMQKLSSQEKEIKKLNQENEQSANKENDCAKTVISPSSSGRSMSDNEASSQEMSTNLRVRYELKINEQEEKIKQLQTEVKKKTANLQNLVNKELWEKNREVERLTKLLANQQKTLPQISEESAGEADLQQSFTEAEYMRALERNKLLQRKVDVLFQRLADDQQNSAVIGQLRLELQQARTEVETADKWRLECVDVCSVLTNRLEELAGFLNSLLKHKDVLGVLAADRRNAMRKAVDRSLDLSKSLNMTLNITATSLADQSLAQLCNLSEILYTEGDASHKTFNSHEELHAATSMAPTVENLKAENKALKKELEKRRSSEGQRKERRSLPLPSQQFDNQSESEAWSEPDRKVSLARIGLDETSNSLAAPEQAISESESEGRTCATRQDRNRNSERIAQLEEQIAQKDERMLNVQCQMVELDNRYKQEQLRCLDITQQLEQLRAINEALTADLHAIGSHEEERMVELQRQLELKNQQIDQLKLAHSTLTADSQITEMELQALQQQMQEIEQLHADSVETLQSQLQKLKLDAVQQLEEHERLHREALERDWVALTTYQEQAQQLLELQRSLDYHQENEKELKQTLVENELATRALKKQLDESTLQASKAVMERTKAYNDKLQLEKRSEELRLQLEALKEEHQKLLQKRSNSSDVSQSGYTSEEVAVPMGPPSGQATTCKQAAAAVLGQRVNTSSPDLGIESDAGRISSVEVSNAQRAMLKTVEMKTEGSASPKAKSEESTSPDSKSNVATGAATVHDCAKVDLENAELRRKLIRTKRAFEDTYEKLRMANKAKAQVEKDIKNQILKTHNVLRNVRSNMENEL
# B7: eIF3f1 (protein)
# chain: MSALNLTVRVHPVVLFQVVDAFERRNADSHRVIGTLLGSVDKGVVEVTNCFCVPHKEHDDQVEAELSYALDMYDLNRKVNSNESVVGWWATGNDVTNHSSVIHEYYARECNNPVHLTVDTSLQGGRMGLRAYVCIQLGVPGGKSGCMFTPIPVELTSYEPETFGLKLLQKTVGVSPAHRPKTVPPMLDLAQISEASTKLQSLLDLILKYVDDVIAHKVTPDNAVGRQLLDLIHSVPHMTHEQFTQMFNANVRNLLLVITLSQLIKTQLQLNEKLTFLPTA
# B8: sigmar (protein)
# chain: MADNVFKSHDIGLRAQKKILSRMATKNIAKTFIDGTTASLLDNLYRLCKMHTGNKAKAEKLIKNIIKIVIKIGVLHRNNQFSDEELQKAELFKRKFQNTQLSIISFYEVDFTFDLPYLQKSIAESQVALKSIVQPHLTEKSLGRIDEVFDFFGEEALLETAFRPDSPYREVMGKIVADINAAMETGDI
# B9: mgr (protein)
# chain: MTGIMDSVEMPKLPENQKTFAGIPEAVFLEEIDTFMSQPENENCEKVLQRLDEQHGKYRFMACNLEARRRKLKSQIPDLERSLEMVNVLRKEDEERETQFLLSDQVFIKTLVPPTKTVYLWLGASVMLEYPLDEAEALLNQNITSAVGNLKSVEHDQDFLRDQITTTEVNMARVYNWGVKKRQAATKTTATTPS
# B10: EMC8-9 (protein)
# chain: MCDYKVSERAYAKLIFHAAKYPHQAVNGLLLAEKTSKGSQVEIVDAIPLFHQCLYVTPMAEVALMLIDAHAEREGLVIAGYYAAPENFYDNQVDKTPAAKIADKIQENFKNACFVVVDNKLMTLQHDRAAIQVFNCPGDSGARWSKAKFTLSQASDTLEGVSLLLKRGAMRDLVDFDNHLDNPDKNWTNDFLNQPLNDLQKLY
# B11: Pcl (protein)
# chain: MMNNHFHLQHDHPPQNVAHPFMQQPSTAVPSAPPATYGYLAQPAGQQPQWMTTTYQILPPSVGPATVAKRYYATTGPQTTHPTHPSTIQITNSFAQQSTPPKQQAATSCSPFKANNIRIISTAPSVYSLNKPPQEAHSTYAPVQSYYLPSGGGQTAGQINLLAASGTGKQLQPPPLVPVTNSTSPPSTVVLDRINICINNHYTETPTSLSSSLTTAQQPSPIIPAIQHKAILPLIDSSTADSSSCSSSSVSSSSYSGTATTSAAVVIVDEPDSTTTTPQTPPTTPEAMSSPGKSSPSPPLLATQSLLKGVNSMKPSFKTVEAAPPTPPTPPSPPPPPPAPPVAAPSPAVTYALQEDVFIKCNDGRFYLGTIIDQTSDQYLIRFDDQSEQWCEPDKLRKLGGGSSITAGGGGASTTESTNTSPSGPMCVACKRSDIEDVVEICERCGRGYHRGCTVEIVTGSGIWSCKRCAKPMKMQQPVSHKITKPAGICRQLPYHADKLSWDEKHRVNEEQIYCYCGKPGKFDHNMLQCCKCRNWFHTQCMQNFKKKLLRGDMFFVFCCTVCNNGIEFVRRMQIEWVDVLHIALYNLRKHQHQKYHHLLNDIWPFILEQRHQLPICEKWRTLPETALMERLKQTLKDYSDRFVCGREFKRAPAFYALRHSGPPHIPKVFLEPHEELSDELLEKRFKLMLMPEEPDEGANELPKRVPKDVYEFNTDEDDPVETSEDEIPIKQIIEKAKKQAAQKADKHDELPLKPDLADDNANDGDPGKLPAPIPPLLDANSSRKRKAFRLSKRYDNSRNHCDLSSDENSSSSRGTSSLDLIIPPPVNFLGRNNPFLMATPKKASQGRSISVGTGVGVNGIINSIFKLKGTSKEQPRMVRTIKRRLSAKDITIGPNQEVRRRRTRRLTTAIEVISTTTINPIPSHYLPIYAKDLQPPAPPMGKPTHGRLLRQRPQKQSPSQSRRNSTSSTATSSSSNGIGAPGHSMLDLKQSVNKYFGGAMNRIDAGEPFAIRAKRRMGNGQVQYLVEWGGDTATTAIGLLGN
# B12: Hn (protein)
# chain: MYQRQVSFDKPTRVEDSAYIVEGVDIKEARNTCLLFSPKDSSLSSGALANILAIFKKHDINLVHIESRSSLRVPGYEFFVEADGKSGALGKAIEDVKEQCSYFNIISRDYKDNATAVPWFPRRIRDLDRFANQILSYGSELDADHPGFTDPEYRKRRKYFADIAYNYKHGEPLPHVDYTKEEIETWGIIFRNLTKLYKTHACREYNHVFPLLVDNCGFREDNIPQLEDVSNFLRDCTGFTLRPVAGLLSSRDFLAGLAFRVFHSTQYIRHPSKPMYTPEPDVCHELMGHVPLFADPAFAQFSQEIGLASLGAPDDYIEKLSTIFWFTVEYGVCRQEGELKAYGAGLLSSYGELEYCLTDKPQLKDFEPEVTGVTKYPITQFQPLYYVADSFETAKEKTIKFANSIPRPFGVRYNAYTQSVEVLDSKPQISNLMDNINSEFQILQNAVAKLRV
# Experiments:
# Assay in all cases: MAPPIT interaction score (arbitrary units); higher = stronger binary interaction signal, active = hit call of the paper;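 active = MAPPIT score above the 99th percentile of random reference set scores in the same batch; inactive = at or below it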
# Eglp4 = conditions: MAPPIT configuration: N-C; pair source set: screen_3
# Faf2 = conditions: MAPPIT configuration: N-C; pair source set: screen_4
# RIC-3 = conditions: MAPPIT configuration: N-C; pair source set: screen_4
# E(spl)m4-BFM = conditions: MAPPIT configuration: N-C; pair source set: RRS
# E(z) = conditions: pair source set: Lit-BM-16
# Fkbp39 = conditions: pair source set: Lit-BM-16
# EndoB = conditions: MAPPIT configuration: N-N; pair source set: screen_2
# Fatp3 = conditions: MAPPIT configuration: N-N; pair source set: Curagen_low_conf
# Eato = conditions: MAPPIT configuration: N-N; pair source set: Lit-BS-16
# eIF3m = conditions: pair source set: Lit-BM-16
# pnr = conditions: MAPPIT configuration: N-N; pair source set: DPIM
# Fkbp12 = conditions: MAPPIT configuration: N-N; pair source set: DPIM
# Elal = conditions: MAPPIT configuration: N-N; pair source set: Finley_Y2H
# EMC2B = conditions: MAPPIT configuration: N-C; pair source set: Lit-BM-16
# Fer1HCH = conditions: MAPPIT configuration: N-N; pair source set: Curagen_low_conf
# mino = conditions: MAPPIT configuration: N-N; pair source set: Lit-BS-16
# 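Further: HEK293T cells with Epo stimulation, STAT-responsive firefly luciferase reporter, fold induction versus unstimulated cells divided by the larger fold induction of two negative controls lacking either bait or prey.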
binder,measurement,setting,value
B1,MAPPIT interaction score,Eglp4,0.261 (inactive)
same,MAPPIT interaction score,Faf2,2.2 (inactive)
same,MAPPIT interaction score,RIC-3,-0.382 (inactive)
B2,MAPPIT interaction score,E(spl)m4-BFM,0.917 (inactive)
B3,MAPPIT interaction score,E(z); MAPPIT configuration: N-C,0.498 (inactive)
same,MAPPIT interaction score,E(z); MAPPIT configuration: N-N,0.583 (inactive)
B4,MAPPIT interaction score,Fkbp39; MAPPIT configuration: N-C,3.82 (active)
same,MAPPIT interaction score,Fkbp39; MAPPIT configuration: N-N,2.59 ± 0.55
B5,MAPPIT interaction score,EndoB,3.62 (active)
B6,MAPPIT interaction score,Fatp3,-0.429 (inactive)
B7,MAPPIT interaction score,Eato,0.224 (inactive)
same,MAPPIT interaction score,eIF3m; MAPPIT configuration: N-C,3.45 (inactive)
same,MAPPIT interaction score,eIF3m; MAPPIT configuration: N-N,5.78 (active)
same,MAPPIT interaction score,pnr,-0.504 (inactive)
B8,MAPPIT interaction score,Fkbp12,-0.294 (inactive)
B9,MAPPIT interaction score,Elal,0.515 (inactive)
B10,MAPPIT interaction score,EMC2B,-4.28 (inactive)
B11,MAPPIT interaction score,E(z); MAPPIT configuration: N-C,0.709 (inactive)
same,MAPPIT interaction score,E(z); MAPPIT configuration: N-N,3.05 (active)
B12,MAPPIT interaction score,Fer1HCH,0.406 (inactive)
same,MAPPIT interaction score,mino,0.808 (inactive)
